Assay outcomes deposited in PubChem by National Center for Advancing Translational Sciences (NCATS).
FH mod = Identification of activators of human fumarate hydratase by quantitative high-throughput screening; Potency, µM (series often up to 79.9 µM), actives largely listed as inhibitors; Fumarate hydratase, mitochondrial (Homo sapiens), P07954; FH coupled MDH/diaphorase resazurin fluorescence, 15 min; 54,000 compounds, 0.22% hits; further: the screen sought activators but most active calls are inhibition curves; nearly all actives have a fitted effect of over 45% in size
NTMT1 inhibitor = Primary qHTS for Inhibitors of N-terminal methyltransferase 1 (NTMT1): MTaseGlo Assay | NTMT1 MTase-Glo SAH luminescence, purified enzyme | Potency, µM (series often up to 114 µM), hits mostly inhibitors | 59,000 compounds, 2.5% hits | N-terminal Xaa-Pro-Lys N-methyltransferase 1 (Homo sapiens), Q9BV86 | AID 1645870, 2021; further: nearly all actives have a fitted effect of over 65% in size
Target sequence (Q9BV86 whole entry, looked up): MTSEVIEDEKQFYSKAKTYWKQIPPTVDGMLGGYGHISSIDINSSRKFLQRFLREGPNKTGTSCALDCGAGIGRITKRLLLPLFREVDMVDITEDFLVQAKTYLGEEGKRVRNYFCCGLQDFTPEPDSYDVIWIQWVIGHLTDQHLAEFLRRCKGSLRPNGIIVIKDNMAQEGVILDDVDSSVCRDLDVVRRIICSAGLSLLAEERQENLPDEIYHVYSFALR
GPR32 ag = qHTS for Agonists of Human Resolvin D1 Receptor DRV1. Probable G-protein coupled receptor 32 (Homo sapiens), O75388. CHO-K1 GPR32 beta-arrestin PathHunter luminescence, 90 min; zero percent set by DMSO-only wells. activation, % at 76.9 µM. 48,000 compounds, 2.5% hits. AID 1346428, 2018;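 active means activation of at least 60% and not above a set upper limit, about 1 call in 100 departs from these limits; inconclusive means activation of 40% to 60%, or above that upper limit; inactive means activation under 40%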
Target sequence (O75388 whole entry, looked up): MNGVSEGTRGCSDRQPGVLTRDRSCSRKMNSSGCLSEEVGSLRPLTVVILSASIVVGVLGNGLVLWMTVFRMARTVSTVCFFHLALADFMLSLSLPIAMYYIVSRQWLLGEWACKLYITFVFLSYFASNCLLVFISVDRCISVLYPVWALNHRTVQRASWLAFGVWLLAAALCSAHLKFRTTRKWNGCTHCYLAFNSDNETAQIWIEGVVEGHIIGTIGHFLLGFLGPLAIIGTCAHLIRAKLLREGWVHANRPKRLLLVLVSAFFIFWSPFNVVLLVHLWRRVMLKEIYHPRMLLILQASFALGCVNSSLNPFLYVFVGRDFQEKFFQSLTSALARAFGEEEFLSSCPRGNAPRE
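Using DMSO wells as EC0, agonist-induced signal was taken as chemiluminescence from beta-Gal reconstituted upon beta-arrestin recruitment to GPR32 in CHO-K1 cells after 90 min compound treatment.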
SKOV3 invasion = Primary qHTS assay for Inhibitors of ovarian cancer metastasis using an organotypic tumor microenvironment (TME) model; AID 1963576, 2024; SKOV3ip1-GFP adhesion/invasion on 3D omental model, fluorescence; Potency, µM (highest dose often 45.8 µM), actives largely listed as inhibitors; 46,000 compounds, 0.1% hits; further: nearly all actives have a fitted effect of over 65% in size
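A 3D layer of primary human omental fibroblasts, mesothelial cells, fibronectin and collagen I, grown 48 hr, received SKOV3ip1-GFP cells in serum-free medium plus compounds at 0.36-46 umol/L. After 2 hr RT and 16 hr 37 C, fixed adherent GFP cells were counted; normalized to DMSO and tomatine.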
A number is an active result; – = inactive; ? = inconclusive; · = no result given; ! = repeats disagree. In the library only some 3.8% were active in any assay of this set; here they are far more common. Unless noted, the call rests on the fitted dose curve; in most records, active means well fitted curve in the direction sought with a large enough effect; inconclusive means small, poorly fitted or top-dose-only effect, or another doubt; inactive means no such curve, though single readings can be large; an effect the other way counts as inactive or inconclusive.

SMILES	FH mod	NTMT1 inhibitor	GPR32 ag	SKOV3 invasion
COc1cccc(Cc2nc3ccccc3nc2SCC(=O)N2CCN(c3ccccc3)CC2)c1	–	–	–	–
Cc1ccc(C(=O)Nc2ccc3oc(-c4ccncc4)nc3c2)c(Cl)c1	–	–	–	–
CCc1ccc2oc(-c3ccc(C)c(NC(=O)c4cc([N+](=O)[O-])ccc4N4CCOCC4)c3)nc2c1	–	–	–	–
COc1ccc(NC(=O)c2c(NC(=O)COc3ccccc3)sc3c2CCCCC3)cc1	–	–	–	–
CCc1ccccc1NC(=O)C1CCN(C2=NS(=O)(=O)C(c3ccc(C)c(C)c3)=C2C)CC1	–	–	89	–
CSc1ccc(CCNC(=O)c2c(C)oc3ncn(C)c(=O)c23)cc1	–	–	–	–
O=C(CSc1cn(CCNC(=O)c2c(F)cccc2F)c2ccccc12)Nc1ccc(F)cc1	–	–	–	–
Cc1ccc2nc(N3CCN(c4cccc(C(F)(F)F)c4)CC3)c3nnnn3c2c1	·	·	–	–
COc1ccc2c(CNCCc3ccc(SC)cc3)c(C(=O)O)n(Cc3ccc(F)cc3)c2c1	?	–	114.9	–
COc1cccc(-c2nc(CS(=O)(=O)CC(=O)NCc3cccc(Cl)c3)c(C)o2)c1	–	–	–	–
CCCOC(=O)c1cccc(Nc2nc(C(=O)OCC)nc3ccccc23)c1	?	–	92.6	–
CCC(=C(c1ccccc1)c1ccc(OCCN(C)C)cc1)c1ccccc1	–	19µM	·	–
Cn1nnc2c(N3CCN(c4cccc(C(F)(F)F)c4)CC3)ncnc21	–	–	–	–
COc1ccccc1CNC(=O)c1ccc2c(c1)N(Cc1cccc(C)c1)C(=O)c1ccccc1S2(=O)=O	–	–	–	–
O=C(O)C1(Cc2cccc(Nc3nccs3)n2)CCC(Oc2cccc(Cl)c2F)CC1 (stereo not drawn)	–	28µM	·	–
Cc1ccc(NC(=O)COc2ccc3oc4c(c3c2)CCCC4)c(C)c1	–	–	–	–
Cc1cccc(NC(=O)Cn2cc(C(=O)c3ccco3)c3ccccc32)c1C	–	79.4µM	–	–
COc1ccc(CCCc2nnc(SCC(=O)Nc3ccc(OC)cc3)o2)cc1	–	?	–	–
Cc1oc(-c2cccc(Cl)c2)nc1CS(=O)(=O)CC(=O)NCc1ccccc1Cl	–	89.1µM	–	–
OCC(CO)(CO)NCC(O)Cn1c2ccc(Cl)cc2c2cc(Cl)ccc21 (stereo not drawn)	–	22µM	·	·
CC(=O)Nc1ccc(S(=O)(=O)Nc2nc3n(n2)C(c2ccccc2)C=C(c2ccc(Cl)cc2)N3)cc1 (stereo not drawn)	–	–	83.5	–
COc1ccc(Nc2c3c(nc4ccc(NC(=O)c5cc(Cl)ccc5OC)cc24)CCCC3)cc1OC	–	?	61	?
CCn1cc2nc(SCc3cccc(C)c3)n(CCc3ccccc3)c(=O)c2n1	40µM	–	–	–
CC(=O)N1CCc2c(sc3c2c(=O)n(Cc2ccccc2)c(=O)n3CC(=O)Nc2ccc(C)c(F)c2)C1	–	–	–	–
Cc1ccc(NC(=O)CSc2n[nH]c(-c3ccc(F)cc3)n2)cc1F	–	–	67	?
SMILES	FH mod	NTMT1 inhibitor	GPR32 ag	SKOV3 invasion
CCCS(=O)c1ccc2nc(NC(=O)OC)[nH]c2c1 (stereo not drawn)	–	50µM!	–	–
CCC(C(=O)Nc1cc(OC)cc(OC)c1)n1nc(-c2ccc(C)c(C)c2)ccc1=O (stereo not drawn)	?	–	–	–
CCOC(=O)c1c(NC(=O)c2ccc(S(=O)(=O)N3CCCC(C)C3)cc2)sc2c1CC(C)(C)NC2(C)C (stereo not drawn)	–	–	120.1	–
COc1ccc(Cl)c(Nc2ncnc3cc(OCC4CCN(C)CC4)c(OC)cc23)c1	–	28µM	·	·
Cc1ccc(C)c(NC(=O)CCCn2nc(C)c3sc4ccccc4c3c2=O)c1	–	–	–	–
COc1ccc(Cl)cc1NC(=O)Cn1c(=O)oc2cc(S(=O)(=O)N3CCCCCC3)ccc21	–	–	–	–
CCc1nnc(NC(=O)c2nc(SCc3ccccc3C)ncc2Cl)s1	–	–	–	–
O=C(NCCn1cc(SCc2ccccc2F)c2ccccc21)c1cccs1	?	–	67	–
CCOc1ccc(-n2c(=O)c3c4c(sc3n(Cc3cccc(C)c3)c2=O)CCCC4)cc1	–	–	–	–
CCN(CC)CCCCn1c(-c2ccccc2)nc2c(NCc3ccccc3)nc(C)nc21	·	89µM	·	·
CSc1nc2c([nH]c3ccccc32)c(=O)n1-c1ccc(F)cc1	–	–	?	–
COc1cc2ncnc(Nc3ccc(NC(=O)c4ccccc4)cc3)c2cc1OC	–	–	·	·
O=C(Nc1ccc(N2CCN(c3ccc(F)cc3)CC2)c(C(=O)O)c1)c1cccs1	–	89µM	–	–
Cc1ccc(NC(=O)C(=O)NCC2(c3ccccc3)CCCC2)cc1Cl	–	–	–	–
CCO[C@H](Cc1ccc(OCCc2ccc(OS(C)(=O)=O)cc2)cc1)C(=O)O	–	–	75.6	·
CC/C(=C(/c1ccc(O)cc1)c1ccc(OCCNC)cc1)c1ccccc1	·	11µM	·	·
Cc1cn([C@H]2C[C@H](N[S+](=O)([O-])Cc3cc(Cl)cc(Cl)c3)[C@@H](CO)O2)c(=O)[nH]c1=O	·	79µM	·	·
NC(=O)C1CCN(c2nc(-c3ccc(F)cc3)cs2)CC1	·	79µM	·	·
Cn1cnc(S(=O)(=O)N2CCC(C(=O)N3CCN(c4cccc(C(F)(F)F)c4)CC3)CC2)c1	–	–	–	–
CCCCS(=O)(=O)NC(Cc1ccc(OCCCCC2CCNCC2)cc1)C(=O)O (stereo not drawn)	–	–	·	·
COc1cccc(NC(=O)Cn2c(=O)oc3cc(S(=O)(=O)N4CCCCC4)ccc32)c1	–	–	116	?
CCOc1c(Cl)cc(CNc2ccc3[nH]c(=O)[nH]c3c2)cc1OC	–	–	85	–
COc1ccc(NC(=O)CCSc2nc(-c3ccc(OC)cc3)cc(C(F)(F)F)n2)cc1	–	–	–	–
COc1ccc(Nc2nc3ccccc3nc2NS(=O)(=O)c2ccc(Cl)cc2)cc1OC	–	–	118	–
CCC(=O)N1c2ccccc2CC1C(=O)NCCCN1CCN(c2ccc(F)cc2)CC1 (stereo not drawn)	–	89.1µM	–	–
SMILES	FH mod	NTMT1 inhibitor	GPR32 ag	SKOV3 invasion
COc1cc2c(cc1NC(=O)COc1ccc(Cl)cc1Br)oc1ccccc12	–	–	–	–
Cc1ccc(C2C=C(c3ccc(Cl)cc3)Nc3nc(NC(=O)c4ccco4)nn32)cc1 (stereo not drawn)	–	–	107.6	–
CCCN(CCC)C(=O)Cn1c(=O)n(-c2ccc(Cl)cc2)c(=O)c2c3c(sc21)CCCC3	–	–	–	–
CC(C)c1ccc(NC(=O)N2CCN(c3ccc(Cl)c(Cl)c3)CC2)cc1	–	–	–	–
Cc1cc(Nc2cccc(O)c2)c2cccc(Br)c2n1	–	–	119.3	–
CCCOc1ccc(C(=O)Nc2cccc(-c3nc4ccccc4[nH]3)c2)cc1	–	–	83	–
